Assay results: PubChem BioAssay (Tox21)
“And” between values parts separate entries of the source, which are not always exact repeats. Identical values can stand only once. Results filed as inconclusive are left out. A call without a number means that no potency is given here. The source made the active and inactive calls. Unless noted, calls follow the shape of the dose curve; as a rule, active = well fitted curve in the direction sought with a large enough effect in the repeat runs; inconclusive = weak or mixed curves; inactive = no such curve, though single readings can be large; an effect the other way counts as inactive or inconclusive.

Experiments:
[1] = qHTS assay for small molecule agonists of the p53 signaling pathway - cell viability (AID 651633; calls by dose curve;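 also: p53RE-bla HCT reporter cells with a stable beta-lactamase p53 reporter; series mostly up to about 83 µM; nearly all actives have a fitted effect of over 30% in size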)
Method in brief: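 p53RE-bla cells, seeded at 4,000 per well and rested 5 h at 37 C/5% CO2, received compounds in DMSO for 16 h at 37 C. CellTiter-Glo was then added, and luminescence was read after 30 min at room temperature to gauge cytotoxicity.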

[2] = qHTS assay for small molecules that induce genotoxicity in human embryonic kidney cells expressing luciferase-tagged ATAD5 - cell viability (AID 651634; calls by dose curve; also: nearly all actives have a fitted effect of over 25% in size)
Method in brief: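 Cells (HEK293T, luciferase-tagged ATAD5) are seeded at 2,000 per well, dosed with compound or DMSO vehicle, and incubated 15.5 hr at 37C and 5% CO2. CellTiter-Fluor is added for 30 min before fluorescence is measured.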

[3] = qHTS assay for small molecule disruptors of the mitochondrial membrane potential - cell viability (AID 720634; calls by dose curve;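 also: human HepG2 liver cancer cells; series mostly up to about 83 µM; nearly all actives have a fitted effect of over 20% in size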)
Method in brief: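 Cytotoxicity was measured by ATP quantitation in HepG2 wells that had first been treated with compound for 1 hr and stained with m-MPI dye; CellTiter-Glo incubation was 30 min at room temperature.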

[4] = qHTS assay for small molecule disruptors of the mitochondrial membrane potential (AID 720635); also: potency is read from the fitted curve at half-maximal effect
Method in brief: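 HepG2 cells (2,000/well) attached overnight at 37C, then took compound for 1 hr at 37C, 5% CO2. Mito-MPS dye was added for 30 min; fluorescence was read at 490/535 nm (monomers) and 540/590 nm (aggregates).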

[5] = qHTS assay to test for compound auto fluorescence at 590 nm (red) in HepG2 cells (AID 720674)
Method in brief: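 Intrinsic compound fluorescence in the red window (Ex/Em 540/590 nm) is measured in attached HepG2 cells exposed for 1 hr, DMSO vehicle as baseline, benchmarked to Rose Bengal sodium.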

[6] = qHTS assay to test for compound auto fluorescence at 535 nm (green) in HepG2 cells (AID 720675)
[7] = qHTS assay to test for compound auto fluorescence at 590 nm (red) in HEK293 cells (AID 720679)
Method in brief: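 Each well held 2,000 HEK293 cells in medium containing 10% dialyzed FBS. Following 4-5 hr attachment at 37C, 23 nL test compound or DMSO was added; plates sat overnight, and red fluorescence (540/590nm) was recorded.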

[8] = qHTS assay to test for compound auto fluorescence at 460 nm (blue) in HEK293 cells (AID 720678)
Method in brief: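 Cells were seeded and left to adhere for 4-5 hr at 37C. Compounds were then pin-transferred. After an overnight incubation at 37C under 5% CO2, intrinsic fluorescence at 405/460 nm was measured and referenced to triamterene.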

[9] = qHTS assay for small molecules that induce genotoxicity in human embryonic kidney cells expressing luciferase-tagged ATAD5 (AID 651632); also: nearly all actives have a fitted effect of over 15% in size
Method in brief: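 Cells were seeded at 2,000 per well, dosed with compound, and incubated 16 hr at 37C in 5% CO2. Luciferase activity was then quantified after a 30 min room-temperature incubation with Amplite.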

Structure (SMILES)	Potency [1]	Potency [2]	Potency [3]	Potency [4]	Potency [5]	Potency [6]	Potency [7]	outcome [8]	Potency [9]
CCCCCCC(C)O (stereo not drawn)	inactive	inactive	inactive	inactive	inactive	inactive	inactive	–	–
Cc1ccc(C)c(O)c1	inactive	inactive	inactive	inactive	inactive	inactive	inactive	–	–
O=C(CCCN1CCC(O)(c2ccc(Cl)cc2)CC1)c1ccc(F)cc1	–	–	inactive	–	inactive	inactive	inactive	inactive	–
C[C@]12CC[C@@H]3c4ccc(O)cc4CC[C@H]3[C@@H]1CC[C@@H]2O	–	–	inactive	26.6 µM (active) and 30.6 µM (active) and 17.2 µM (active)	inactive	inactive	–	–	inactive
CC(=O)O[C@]1(C(C)=O)CC[C@H]2[C@@H]3C=C(C)C4=CC(=O)CC[C@]4(C)[C@H]3CC[C@@]21C	–	inactive	inactive	–	inactive	inactive	inactive	inactive	inactive
Cc1ccc(/C(=C\CN2CCCC2)c2ccccn2)cc1	inactive	–	inactive	inactive	inactive	inactive	inactive	inactive	–
FC(F)(F)C(Cl)Br (stereo not drawn)	inactive	inactive	inactive	inactive	inactive	inactive	–	–	–
CC(=O)O[C@]1(C(C)=O)CC[C@H]2[C@@H]3C=C(Cl)C4=CC(=O)CC[C@]4(C)[C@H]3CC[C@@]21C	–	inactive	inactive	–	inactive	inactive	–	inactive	inactive
CCCCCC1C(=O)CCC1CC(=O)OC (stereo not drawn)	–	inactive	inactive	inactive	inactive	inactive	inactive	–	–
[O-]/[N+](=N\O)c1ccccc1	inactive	inactive	inactive	inactive	inactive	inactive	–	inactive	–
